# Out of some 360,000 compounds screened, about 800 (0.22%) were called active. The entries come from a sample that favours actives as a whole. Values without a mark were called inactive.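 How the source made its calls: active means activation of at least 8% versus controls, or a plate z-score of at least 8; inactive means the rest.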
# Assay: activators of alpha-DG glycosylation, primary screen, uHTS, Pro5-aDG cells, AlphaScreen (AID 624168);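 further: Pro5 are CHO cells carrying HIG-tagged alpha-DG that lacks glycosylation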
# Conditions: alpha-DG glycosylation AlphaScreen (IIH6), at 10 µM, stronger effect = higher value, 0% Pro5, 100% B10-LARGE cell signal
row,Compound,activation
1,O=C(Cn1nnc(N2CCCCC2)n1)c1ccc(Cl)c(Cl)c1,-0.1%
2,COc1ccc(OCc2cc(C(=O)N3CCCC3)no2)c2ccccc12,0.3%
3,CC(NC(=O)c1cccc(S(=O)(=O)N2CCc3ccccc3C2)c1)c1ccco1 (stereo not given),0.1%
4,CC(NC(=O)COC(=O)Cn1cc(C(F)(F)F)ccc1=O)c1ccccc1 (stereo not given),-0.1%
5,COc1cccc(CN(C)CC2CCCN(CCc3ccc(Cl)cc3)C2)c1OC (stereo not given),0%
6,COc1ccc(C2(CNC(=O)Cc3ccc(OC)c(OC)c3)CCCC2)cc1,-0.3%
7,O=C(OCC(=O)N1CCc2ccccc21)c1ccc([N+](=O)[O-])cc1,0.1%
8,Nc1cccnc1Sc1ccccc1,0%
9,Cc1nc(N)nc(Cl)c1CCC1OCCO1,0.5%
10,CCN(CC)CCNCc1ccc(OCc2ccc(Cl)nc2)c(OC)c1,0.3%
11,CCOC(=O)c1ccc(NC(=O)CCn2c(=O)oc3ccccc32)cc1,0%
12,CCN(CC)CC1(O)CCN(C(=O)c2ccc(Cl)c(Cl)c2)CC1,-0.1%
13,Cc1ccc(S(=O)(=O)N2CCN(CC(=O)N/N=C/c3ccc(Br)s3)CC2)cc1,-0.1%
14,Cc1cccc(CN2CCC(CNC(=O)Nc3ccc(F)c(Cl)c3)CC2)c1,5.2% (active)
15,CCn1c(SCc2cccc(C(=O)O)c2)nnc1-c1ccc(Cl)cc1,0%
16,O=C(c1cccnc1)N(c1cc2sc(=O)oc2c2ccccc12)S(=O)(=O)c1ccccc1,8.9% (active)
17,O=C(NCc1cccnc1)c1ccc(CS(=O)(=O)c2ccc(Br)cc2)o1,-0.2%
18,O=C(Nc1cccc(-c2cccc(Cl)c2)c1)C1CCN(C2CCC2)CC1,1.9%
19,CC(C)OC(=O)CN1C(=O)C(=O)c2ccccc21,14.6% (active)
20,CCOc1ccc(OCC(=O)Nc2c3c(nn2C(C)(C)C)CS(=O)(=O)C3)cc1,7.3% (active)
21,CC(C)c1cccc(C(C)C)c1Nc1cn[nH]c1,0.6%
22,Cc1ccc(C(=O)C(=S)N2CCOCC2)cc1,0%
23,COc1cccc(-c2nnc(NC(=O)c3ccc(S(=O)(=O)N(CC(C)C)CC(C)C)cc3)o2)c1,6.1% (active)
24,O=S(=O)(c1ccc2ccccc2c1)N1CCN(S(=O)(=O)N2CCOCC2)CC1,0.1%

row,Compound,activation
1,Cc1ccc(NC(=O)c2sccc2C)cc1[N+](=O)[O-],0%
2,COc1ccc(F)cc1S(=O)(=O)N1CCCCC1,-0.1%
3,COc1ccccc1N1CCN(C(=O)c2cc(=O)c3cc(C)cc(C)c3o2)CC1,-0.2%
4,Cc1ccsc1/C=N/NC(=O)Cc1cc(=O)[nH][nH]1,-0.1%
5,CN(C)CCCNC(=O)/C=C/c1ccc(OCc2c(F)cccc2Cl)cc1,13.4% (active)
6,CCOCCCNC(=O)C1(O)c2cc(Br)ccc2NC(=O)N1c1ccc(C)c(C)c1 (stereo not given),-0.2%
7,O=S1(=O)CC(NCc2ccccc2)C(Nc2ccc(Cl)cc2)C1 (stereo not given),0%
8,Cc1c(CN2CCC(CO)(CCOc3ccccc3)CC2)[nH]c2ccc(Cl)cc12,2.4%
9,CC[C@]12c3[nH]c4cc(CCC(=O)N(C)C)ccc4c3CCN1C(=O)[C@@H](CC(=O)NCC13CC4CC(CC(C4)C1)C3)C[C@@H]2C(=O)N1CCN(C(=O)C2CC2)CC1,-0.1%
10,O=C(Nc1nnc(S(=O)(=O)N2CCCCCC2)s1)c1cccc(Br)c1,-0.2%
11,CCCCN(CC)C(=O)C1CCCN(S(=O)(=O)c2cccc3nsnc23)C1 (stereo not given),-0.1%
12,Cc1ccc(F)c(S(=O)(=O)NC(=O)C2(C)CCN2C(=O)c2ccco2)c1 (stereo not given),-0.2%
13,COc1ccc(NC(=O)COc2ccc(C(=O)c3ccc(F)cc3)cc2)cc1S(N)(=O)=O,0%
14,O=C(Nc1cc(S(=O)(=O)Nc2ccc(Cl)cc2)ccc1O)c1ccc(F)cc1F,0.4%
15,O=C1C(=O)N(c2ccccc2)c2ccccc21,2.6%
16,O=C1OCCOC2CCCc3oc(-c4ccccc4)c1c32 (stereo not given),0.5%
17,CCc1cccc(C)c1NC(=O)COC(=O)CC1CCCC1,0.2%
18,COc1ccc(CC(=O)NC2CCSc3ccccc32)cc1OC (stereo not given),0.1%
19,Cc1cc(C)c(NC(=S)N2CCCC2C(=O)O)c(C)c1 (stereo not given),0.5%
20,c1ccc2c(C[n+]3csc4ccccc43)cccc2c1,-0.1%
21,Cc1ccc(OCc2nnc(SC3CCc4ccccc4C3=O)n2C)cc1 (stereo not given),0%
22,COc1ccc(Cl)cc1NC(=O)NCC1CCN(Cc2ccccc2F)CC1,1%
23,CC(OC(=O)C1CC(=O)N(Cc2ccccc2)C1)C(=O)Nc1ccccc1[N+](=O)[O-] (stereo not given),0.2%
24,COCc1c(C(=O)OCC(=O)Nc2ccc(OC(F)F)cc2)oc2ccccc12,0.1%

row,Compound,activation
1,O=c1ccc2cc(S(=O)(=O)N3CCN(c4ccccc4)CC3)ccc2o1,8.4% (active)
2,CC(=O)Oc1cccc(N2C(=O)C3CC=C(Cl)CC3C2=O)c1 (stereo not given),2.9% (active)
3,COc1ccc(CC(=O)Nc2nc(-c3ccc(F)c(F)c3)cs2)cc1OC,2.7% (active)
4,O=C(NC(c1ccc(-c2ccccc2)cc1)c1cnccn1)C1CCN(CCOc2ccc(Cl)cc2Cl)CC1 (stereo not given),7.1% (active)
5,COc1ccccc1OCCn1c(SCC(N)=O)nc2ccccc21,0%
6,CC(Sc1nnc(-c2ccccc2F)n1C1CC1)C(N)=O (stereo not given),0.1%
7,CN(CC(=O)Nc1cccc(F)c1)C(=O)C1=COCCO1,0.1%
8,CCCn1c(=N)n(CC(=O)c2ccc(Cl)c(Cl)c2)c2ccccc21,9.7% (active)
9,CCOc1ccccc1Nc1nnc(SCC(=O)Nc2cc(C)on2)s1,-0.2%
10,CCCN(CCC)C(=O)C1c2ccccc2Oc2ccccc21,0.2%
11,COc1ccc(NC(=O)CSc2nnc(C3CC3)n2C)cc1S(=O)(=O)N1CCCCC1,-0.1%
12,OC(COc1ccc(F)cc1Cl)CN1CCc2ccccc2C1 (stereo not given),0.1%
13,CCOc1ccc(NC(=O)c2ccc(NC(=O)C3CCCO3)cc2)cc1 (stereo not given),0.1%
14,Cc1ccccc1OCc1nnc(SCC(=O)N2c3ccccc3Sc3ccc(Cl)cc32)o1,0.3%
15,Cc1nc2nc[nH]n2c(=O)c1NC(=O)c1cccc(OCC(C)C)c1,0.1%
16,CC(C#N)OC(=O)c1cccnc1SCC(=O)Nc1ccc2c(c1)OCO2 (stereo not given),0.5%
17,COc1ccc(-c2oc(/N=C/N3CCCC3)c(C#N)c2-c2ccc(OC)cc2)cc1,0.1%
18,CN1OC(COC(=O)c2ccc(Cl)cc2)CC1c1ccccc1 (stereo not given),0.1%
19,O=C(CCNS(=O)(=O)c1ccc(Br)s1)NCc1ccccc1Cl,0.5%
20,O=[N+]([O-])c1ccc(C=Nc2ccc(Cl)cc2Cl)s1,-0.4%
21,O=C(Nc1nnc(-c2ccccc2)o1)c1cccc(S(=O)(=O)N2CCOCC2)c1,0.3%
22,Clc1ccc(-c2cc(-c3ccccn3)on2)c(Cl)c1,0.1%
23,COCCCC1CCN(C(=O)C2CCC(=O)N(C3CCCCCC3)C2)CC1 (stereo not given),-0.3%
24,CC1CCCN(S(=O)(=O)c2ccc(N(C(=O)c3cnccn3)C(C(=O)NC3CCCCC3)c3cccs3)cc2)C1 (stereo not given),-0.1%

row,Compound,activation
1,CN(Cc1ccccc1)CC(O)COc1ccc(CNCc2cc3ccccc3s2)cc1 (stereo not given),4.3% (active)
2,c1ccc2c(NC3C4CC5CC(C4)CC3C5)nc(N3CCOCC3)nc2c1 (stereo not given),0.7%
3,CC(C)C(c1nnnn1C(C)(C)C)N1CCN(Cc2cccnc2)CC1 (stereo not given),-0.3%
4,CC(C)N(C(=O)CSc1nc(COc2ccccc2)nc2ccccc12)C(C)C,0.2%
5,OC(CN=c1sc2ccccc2n1CC(O)COc1ccccc1)COc1ccccc1 (stereo not given),0.6%
6,CCNC(=O)NC(=O)C(C)OC(=O)c1cc(S(=O)(=O)N2CCCCCC2)ccc1OC (stereo not given),0%
7,C[C@H](CO)N1C[C@H](C)[C@H](CN(C)C(=O)Nc2ccc(C(F)(F)F)cc2)Oc2c(NC(=O)c3ccncc3)cccc2C1=O,-0.2%
8,Cn1nccc1C(=O)NC1CCCc2c1cnn2-c1ccc(F)cc1F (stereo not given),5% (active)
9,Cc1cccc(OCC(O)CN2CCN(S(=O)(=O)c3ccc(C)cc3C)CC2)c1 (stereo not given),0.1%
10,CCN(CC(=O)NCc1ccc(Cl)cc1)C(=O)CSc1ccccc1,0%
11,Cc1nnc(NC(=O)CCC(=O)N2CCC(C)CC2)s1,-0.2%
12,Cc1ccc(NC(=O)c2ccc(Oc3ncccn3)cc2)cc1,5.5% (active)
13,CC(C)[C@@H](C(=O)O)N(Cc1cccc(CN([C@H](C(=O)O)C(C)C)S(C)(=O)=O)c1)S(C)(=O)=O,-0.1%
14,O=C(NC(c1ccc(Cl)cc1)c1cnccn1)C1CCN(Cc2ccc(Cl)cc2)CC1 (stereo not given),0.1%
15,CCCS(=O)(=O)N1CCC(CCOc2ccccc2)(C(=O)OCC)CC1,-0.1%
16,Cc1ccccc1S(=O)(=O)Cc1ccc(C(=O)NCCN2CCCCC2C)o1 (stereo not given),-0.3%
17,Fc1cccc(Cl)c1COc1ccc(-c2nnco2)cc1,-0.1%
18,CC1=C(C(=O)NC2CC(C)(C)Cc3c2cnn3-c2ccc(C)cc2)OCCO1 (stereo not given),0.4%
19,NC1=CC(=O)C(=O)c2cccnc21,4.9% (active)
20,C[C@H](CO)N1C[C@H](C)[C@H](CN(C)CC2CC2)Oc2ccc(NC(=O)CCN3CCOCC3)cc2C1=O,0.2%
21,O=C(CN1CCN(Cc2ccccc2)CC1)Nc1ccc(F)c(F)c1,-0.1%
22,COc1ccc(NC(=O)CSc2nnc(-c3ccccc3F)n2C2CC2)cc1S(N)(=O)=O,6.3% (active)
23,CCOC(=O)C1(CCOC)CCN(Cc2cc3ccccc3s2)CC1,2% (active)

# From PubChem BioAssay AID624168 (Sanford-Burnham Center for Chemical Genomics, 2012)
